MPTP block = blocks calcium-induced mitochondrial swelling; hit rate 1.4% among 360,000; AID 602449; isolated mouse mitochondria, Ca2+ swelling absorbance, 30 min; inhibition, % at 10 µM;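 active means inhibition of 50% or more, scaled per plate between neutral and stimulator controls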;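 further: 0% = DMSO wells given calcium and 100% = 1 mM EGTA wells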
FAS-TE inh = blocks the thioesterase domain of human fatty acid synthase. recombinant FAS-TE, OMFH fluorogenic substrate, fluorescence endpoint. inhibition, % at 15 µM. hit rate 0.67% among 360,000. AID 602261;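 active means compounds whose normalised, plate-corrected inhibition of enzyme fluorescence in the single-dose primary screen is 50% or more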;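 further: 0% = DMSO with enzyme and 100% = substrate without enzyme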
Yeast superoxide = caloric restriction mimetics inhibiting age-related superoxide in yeast | S. cerevisiae aged cells, superoxide DHE fluorescence; hits give low values | superoxide response (% of plate mean), % at 10 µM | hit rate 0.18% among 330,000 | AID 2690;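 active means superoxide response under a set limit, about three screen SD below normal, cut at about 65% in these data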;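 further: yeast aged for seven days with compound at 30 °C before DHE staining; 100% = average MFI of all compound-treated wells on the plate with controls excluded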
H9c2 protect = myocardial damage modulation in H9c2 cells; AID 588492; H9c2 cardiomyocytes, H2O2 injury protection, ATPLite, 2 h; protection from H2O2 cell death, % at 20 µM; hit rate 0.63% among 360,000;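 active means compounds giving at least 50% protection of heart cells from peroxide-induced death in the single-dose screen, raw or plate-pattern-corrected value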;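 further: 0% = DMSO wells with peroxide and 100% = DMSO wells without peroxide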
Mot1-301 SUMO = inhibitors of SUMOylation pathway: yeast Mot1-301 growth rescue; S. cerevisiae Mot1-301 growth rescue, ATP luminescence, 38.5C; percent above DMSO median, 100 means doubled; growth rescue, % at 18.8 µM; hit rate 1% among 320,000; AID 2716;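 active means every valid replicate shows activation above 250% relative to neutral control wells; inactive means the rest, any valid replicate at or below 250%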;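 further: OY570 slx delta 5 strain wells were the positive control but not used for scaling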
aDG glyco up = increases alpha dystroglycan glycosylation. Pro5-aDG cells, alpha-DG glycosylation AlphaScreen (IIH6); 0% Pro5, 100% B10-LARGE cell signal. activation, % at 10 µM. hit rate 0.22% among 360,000;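 active means activation of at least 8% versus controls, or a plate z-score of at least 8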;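 further: Pro5 are CHO cells carrying HIG-tagged alpha-DG that lacks glycosylation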
Mot1 SUMO dose = yeast SUMO pathway inhibition in dose response; growth activity, percent, % at 42 µM; 2,300 tested, under 10 active; S. cerevisiae Mot1-301 galactose growth, ATP luminescence, 24 h; -100 = growth of slx-deleted rescue strain; shares compounds with Mot1-301 SUMO;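 active means Signal drops as the depositor expects, and the fitted half-maximal dose is no more than ten times the top valid tested dose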;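 further: more negative values mean stronger growth rescue toward the control strain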
Rh123 counter = membrane potential counter-screen of mitochondrial pore inhibitors; shares compounds with MPTP block; isolated mitochondria, Rhodamine 123 fluorescence; inhibition, % at 10 µM; hit rate 78% among 5,000; in the data active means inhibition above about 22%;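 further: 0% = DMSO vehicle and 100% = positive control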
MPTP swell DR = MPTP inhibition, dose response swelling confirmation; shares compounds with MPTP block; isolated mitochondria swelling, absorbance; IC50, µM; hit rate 58% among 780; AID 651561; in the data active means IC50 below about 20 µM
MPTP cs DR = MPTP inhibitor counter-screen activity, dose response; IC50, µM; hit rate 49% among 780; shares compounds with MPTP block; isolated mitochondria counterscreen, fluorescence read-out; AID 651564; in the data active means IC50 below about 80 µM
Numbers without * were called inactive; . = not tested or not shown; + = active, no number; ! = repeats disagree. Rows were chosen to be rich in hits. Some 3.8% of all compounds tested hit in one or more screens of this group.

SMILES | MPTP block | FAS-TE inh | Yeast superoxide | H9c2 protect | Mot1-301 SUMO | aDG glyco up | Mot1 SUMO dose | Rh123 counter | others
CC1=CC(=O)C(C(C)C)=C/C1=N/OS(=O)(=O)c1ccccc1 | 96* | 26 | 89 | -19 | 390* | 0 | -4 | 92*
CCc1ccc(C)[n+](CC(=O)c2cccs2)c1 | 0 | -4 | 89 | -2 | -7 | 0 | . | .
COCCn1c(C)c(C)c2c(NCCc3ccccc3)ncnc21 | 2 | 0 | 98 | -2 | -21 | 0 | . | .
Cc1cc(Nc2ccc(Cl)cc2)n(-c2ccccc2)n1 | -1 | 14 | 95 | -2 | -10 | 0 | . | .
Cc1cc(C)cc(N2C(=O)CC(Sc3ncn[nH]3)C2=O)c1 (stereo not given) | 0 | 1 | 77 | 12 | 452* | 0 | -2 | .
CC(=O)N1CCc2cc(S(=O)(=O)NCCC3=CCCCC3)ccc21 | 61* | 5 | 101 | -20 | + | 5 | 0 | 82*
COCc1cc(CN2CCCC(C(=O)Nc3ccc(-c4ccco4)cc3)C2)ccc1OC (stereo not given) | 1 | 1 | 105 | 8 | -3 | 0 | . | .
O=C1OC(Cc2ccccn2)C(O)=C1C1=NCCCN1 (stereo not given) | 1 | -11 | 113 | 7 | 375* | 0 | 0 | .
COc1ccccc1C(=O)NNC(=O)C1CCCO1 (stereo not given) | 0 | -2 | 90 | -2 | 236 | 0 | . | .
CC/C(=N\Nc1ccc([N+](=O)[O-])cc1)c1ccccc1 | 65* | 48 | 96 | -22 | 415* | 1 | 0 | 63*
CC(C)[C@H](NC(=O)c1c(F)cccc1F)C(=O)Nc1cccc(Br)c1 | 1 | 1 | 103 | 5 | 6 | 0 | . | .
c1ccc2c(c1)nc(N1CCOCC1)c1nncn12 | 0 | -7 | 103 | 3 | 12 | 0 | . | .
CC1CC(C)(C)N2C(=O)C3(Nc4ccccc4S3)c3cccc1c32 (stereo not given) | 2 | 1 | 99 | -11 | 723* | 0 | -2 | .
CN(C)S(=O)(=O)c1cc(NC(=O)CSc2nn(-c3ccc(Cl)cc3)c(=S)s2)ccc1Cl | 70* | 39 | 134 | -8 | 555* | 1 | 1 | 81*
COc1nccnc1NS(=O)(=O)c1ccc(N=Cc2c(C)[nH]n(-c3ccc(Cl)cc3)c2=O)cc1 | . | . | 120 | . | -16 | . | . | .
Cc1cc2cc(C)c3nnc(SCC(=O)NCc4ccc5c(c4)OCO5)n3c2cc1C | 5 | 12 | 117 | 24 | -11 | 0 | . | .
CC(C)Oc1ccc(CNS(=O)(=O)c2csc(C(N)=O)c2)cc1 | -1 | -2 | 93 | -9 | -6 | 1 | . | .
CCOC(=O)c1sc(NC(=O)CSc2n[nH]c(-c3ccccc3)n2)c(C#N)c1C | 100* | -6 | 93 | -39 | 472* | 0 | 0 | 71*
CCCCCCCCCCOC(=O)Cn1c(COc2ccccc2OC)[n+](C)c2ccccc21 | 53* | -28 | 104 | -21 | 835* | 0 | 0 | 95*
Cc1c(Cl)cccc1NC(=O)C(=O)NNS(=O)(=O)c1ccc(F)cc1 | 0 | 1 | 105 | 13 | -8 | 0 | . | .
C/C(=N\N=C(c1ccccc1)c1ccccc1)c1ccco1 | 93* | 18 | 104 | 2 | 576* | 0 | 0 | -3
CCCCc1ccc(S(=O)(=O)NNC(=S)NCc2ccco2)cc1 | 83* | -4 | 93 | -10 | 545* | 0 | 1 | 65*
O=C(Nc1ccc(N2CCOCC2)c(Cl)c1)c1cc2ccccc2o1 | -4 | 17 | 114 | 4 | 15 | 0 | . | .
Cc1ccc(Oc2ccc(OCC(=O)Nc3ccncc3)cc2)cc1 | 108* | 4 | 79 | -9 | 378* | 0 | 0 | 103*

Screening results: PubChem BioAssay, several laboratories
